From PubChem BioAssay (NCATS)
Several values for one entry are separate records, joined by “and”; a condition that tells them apart may be missing. Equal entries are not always repeated. Records with an inconclusive call do not appear. Activity calls are given as the source filed them. Calls come from the whole dose curve; as a rule, active = well fitted inhibition curve with a large enough effect; inconclusive = small, poorly fitted or top-dose-only effect; inactive = no such curve, though single readings can be large or run the other way.

Each molecule was assayed against Cytochrome P450 3A4 (Homo sapiens) (UniProt P08684) (assay: qHTS Assay for Inhibitors and Substrates of Cytochrome P450 3A4 (AID 884; note: nearly all actives have a fitted effect of over 50% in size)). Details: recombinant CYP3A4, Luciferin-PPXE luminescence; series mostly up to 57.1 µM.
Sequence of Cytochrome P450 3A4 (Homo sapiens) (P08684 whole entry, looked up): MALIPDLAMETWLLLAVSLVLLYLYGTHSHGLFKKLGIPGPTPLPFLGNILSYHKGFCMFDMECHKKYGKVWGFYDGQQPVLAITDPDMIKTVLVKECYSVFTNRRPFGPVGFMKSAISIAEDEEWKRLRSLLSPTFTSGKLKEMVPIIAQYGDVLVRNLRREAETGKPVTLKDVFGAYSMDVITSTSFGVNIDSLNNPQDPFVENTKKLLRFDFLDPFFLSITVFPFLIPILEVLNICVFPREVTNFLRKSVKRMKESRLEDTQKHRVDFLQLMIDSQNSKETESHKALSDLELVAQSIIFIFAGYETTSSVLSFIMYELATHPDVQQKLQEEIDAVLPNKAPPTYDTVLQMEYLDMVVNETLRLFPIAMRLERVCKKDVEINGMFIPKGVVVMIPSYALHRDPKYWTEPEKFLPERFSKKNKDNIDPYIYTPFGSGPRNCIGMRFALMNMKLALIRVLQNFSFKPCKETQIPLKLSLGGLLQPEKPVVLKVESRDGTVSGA
Procedure: NIH Molecular Libraries Screening Centers Network [MLSCN]
NIH Chemical Genomics Center [NCGC]
The P450 gene superfamily is involved in the metabolism and clearance of xenobiotics. This assay used human CYP3A4 to measure the dealkylation of luciferin-6' phenylpiperazinylyl (Luciferin-PPXE; […]) to luciferin. The luciferin is then measured by luminescence after the addition of a luciferase detection reagent. Luciferin-PPXE concentration in the assay was equal to its KM for CYP3A4. Inhibitors and some substrates limit the production of luciferin, and decrease measured luminescence.
NCGC Assay Protocol Summary:
Two uL of enzyme and substrate mix (final concentrations: 20nM CYP3A4, 25uM Luciferin-PPXE, 200mM KPO4) were dispensed into a white, solid bottom 1536-well microtiter plate. 23nL of compound was transferred by a pin tool. The plate was incubated at RT for 10 min. Two uL of an NADPH regeneration solution (Promega supplied reagent) was dispensed and the reaction was allowed to continue for 60 min at RT. Then the reaction was stopped by reconstituted luciferin detection buffer. After another 20 min of incubation the plate was read on the ViewLux (Perkin Elmer) at 60 sec exposure and 2x2 binning. This protocol was carried out with Promega-Glo reagents and further information can be found at http://www.promega.com/tbs/tb325/tb325.pdf. Data were normalized to the to AC100 inhibition (57 uM ketoconazole).
Keywords: P450, CYP3A4, Luciferase, MLSMR, MLSCN, NIH Roadmap, qHTS, NCGC
Potency is the fitted concentration of half-maximal effect.

Potency, inactive:
N=c1ccn2c(n1)OC1C(O)C(CO)OC12 (stereo not given), O=C(c1cccc(F)c1)N1CCC2(CC1)CN(c1ccc(-c3ccccc3)cc1)C2, O=C(c1ccco1)N1CCC2(CC1)CN(c1ncccn1)C2, Cc1noc(C)c1C(=O)N1CCC[C@@]2(CCN(Cc3ccc(C#N)cc3)C2)C1, COc1c(-c2ccc(O)c(O)c2)oc2cc(O)cc(O)c2c1=O, CN1CCN(c2ncc3nc(-c4ccc(Cl)cc4)c(=O)n(C)c3n2)CC1, Cn1cccc1C(=O)N1CCC2(CC1)CN(c1ccccn1)C2

Potency, active:
c1ccc(CNc2ccnc(-c3cccnc3)n2)cc1 0.631 µM, CC(C)(C)c1cc(C(=O)/C=C/c2ccc(C(=O)O)cc2)cc(C(C)(C)C)c1 20 µM, O=C(c1ccncc1)N1CCC2(CC1)CN(Cc1cc(C(F)(F)F)cc(C(F)(F)F)c1)C2 5.01 µM, Cc1cnc(CNc2ccnc(-c3cccnc3)n2)cn1 5.01 µM, COc1cccc(Cn2c(=O)c(-c3cn(C)c4ccccc34)nc3cnc(OC)nc32)c1 7.94 µM, CN(Cc1ccco1)c1cc(-c2cccnc2)ncn1 3.16 µM, COc1cccc(-c2nc(NCc3cnc(C)cn3)c3ccccc3n2)c1 2.51 µM, CS(=O)(=O)N1CCC2(CCCN(C(c3ccccc3)c3ccccc3)C2)CC1 3.98 µM, O=C(c1ccco1)N1CCC2(CCCN(Cc3ccncc3)C2)CC1 5.01 µM, COc1cccc(Cn2c(=O)c(-c3cccs3)nc3cncnc32)c1 5.01 µM, Cc1cccc(CNc2cc(-c3cccc(NS(C)(=O)=O)c3)ncn2)c1 2 µM, COc1ccccc1CNc1ncnc2ccc(-c3ccccc3OC)cc12 6.31 µM, COCCn1c(=O)c(CCc2ccccc2)nc2cnc(Oc3ccc(OC)cc3)nc21 3.16 µM, Cc1ccccc1-c1cncnc1N1CCN(C)CC1 1.58 µM, Cc1noc(C)c1-c1cncnc1NC1CC1 7.94 µM, COc1cccc(-c2cncnc2NCc2cccnc2)c1 1.26 µM, COc1ccc(CNc2ncncc2-c2ccccc2C)c(OC)c1 0.398 µM, O=S(=O)(c1ccccc1)N1CCC2(CCCN(c3ccccc3)C2)CC1 3.98 µM, COc1ncc2nc(-c3cn(C)c4ccccc34)c(=O)n(C)c2n1 5.01 µM, COc1ccc(CNc2ccnc(-c3ccccc3Cl)n2)c(OC)c1 3.16 µM, C=C1C2CC[C@@]3(C)C(c4ccoc4)OC(=O)C[C@@]13OC1CC(O)C(C)(C)C(CC(=O)OC)[C@@]12C (stereo not given in full) 12.6 µM and 7.94 µM, Cc1cnc(CNc2ncnc3ccc(-c4cccc(C#N)c4)cc23)cn1 3.16 µM, COc1ccc2[nH]cc(CCNc3ccnc(-c4c(C)noc4C)n3)c2c1 2.51 µM, c1ccc(CNc2ncncc2-c2ccc3c(c2)OCO3)cc1 0.501 µM, COc1cccc(Cn2c(=O)c(-c3ccccc3)nc3cnc(N(C)C)nc32)c1 6.31 µM, Cc1cccc(CNc2ncncc2-c2cccc(NS(C)(=O)=O)c2)c1 0.158 µM, CN(C)C(=O)c1ccc(-c2cncnc2NCc2cccnc2)cc1 5.01 µM, c1cncc(CNc2nc(-c3ccc4c(c3)OCO4)nc3ccccc23)c1 0.316 µM, COc1ccccc1CCn1c(=O)c(CCc2ccccc2)nc2cncnc21 3.16 µM, COc1ccccc1-c1cncnc1NCc1ccccc1 0.251 µM, CN(C)c1nc(-c2cccnc2)nc2ccccc12 7.94 µM, COCCn1c(=O)c(-c2cn(C)c3ccccc23)nc2cnc(Oc3ccc(OC)cc3)nc21 3.98 µM, COc1ccc2[nH]cc(CCNc3ncnc4ccc(-c5ccccc5C#N)cc34)c2c1 2 µM
